These results are taken from PubChem BioAssay (EPA / NIEHS).

Activity calls are given as the source filed them. The calls were made as follows: active = hit-call score of the fitted dose curve at least 0.9, where 1 is the maximum; inactive = score below 0.9.

Read-out in experiment [1]: Urokinase-type plasminogen activator receptor (uPAR), PLAUR (gene 5329)
Nature of the experiment: BSK_BE3C_uPAR: BioMAP Diversity Plus: BE3C Assay for Urokinase-type plasminogen activator receptor (uPAR) Biomarker Activity (AID 2283039).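 As to outcome: uPAR protein level measured by ELISA on the cells; cells exposed to compound for one day before measurement.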 The following applies: primary human bronchial epithelial cells; actives raise or lower the signal. Put shortly:
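ELISA readout of uPAR on human lung primary bronchial epithelial cells, 24 h post-dosing. Bidirectional curve fit relative to DMSO vehicle baseline; gain or loss of signal both scored.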

Read-out in experiment [2]: Interleukin-6 (IL6), IL6 (gene 3569)
Nature of the experiment: BSK_CASM3C_IL6: BioMAP Diversity Plus: CASM3C Assay for Interleukin-6 (IL6) Biomarker Activity for (AID 2283040). Particulars: primary human coronary artery smooth muscle cells; actives raise or lower the signal.

Read-out in experiment [3]: Tissue plasminogen activator (tPA), PLAT (gene 5327)
Nature of the experiment: BSK_BE3C_tPA: BioMAP Diversity Plus: BE3C Assay for Tissue plasminogen activator (tPA) Biomarker Activity (AID 2283041).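 As to outcome: tPA level quantified by ELISA one day after compound addition.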 The following applies: primary human bronchial epithelial cells; actives raise or lower the signal. An outline of the steps: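 ELISA read-out of tPA on human primary bronchial epithelial cells, 24 h post-dosing; bidirectional fit vs DMSO negative control/baseline.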

Read-out in experiment [4]: Interleukin-8 (IL8), CXCL8 (gene 3576)
Nature of the experiment: BSK_CASM3C_IL8: BioMAP Diversity Plus: CASM3C Assay for Interleukin-8 (IL8) Biomarker Activity (AID 2283042).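 Also: IL-8 protein level quantified by ELISA.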 Particulars: primary human coronary artery smooth muscle cells; actives raise or lower the signal.

Read-out in experiment [5]: Human Leukocyte Antigen - DR isotype (HLADR), HLA-DRA (gene 3122)
Nature of the experiment: BSK_CASM3C_HLADR: BioMAP Diversity Plus: CASM3C Assay for Human Leukocyte Antigen - DR isotype (HLADR) Biomarker Activity (AID 2283043).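 Also: cell-surface HLA-DR protein level quantified by ELISA.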 Particulars: primary human coronary artery smooth muscle cells; actives raise or lower the signal.

Read-out in experiment [6]: Macrophage colony-stimulating factor (MCSF), CSF1 (gene 1435)
Nature of the experiment: BSK_CASM3C_MCSF: BioMAP Diversity Plus: CASM3C Assay for Macrophage colony-stimulating factor (MCSF) Biomarker Activity (AID 2283044).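 Also: M-CSF protein amount quantified by ELISA after 24 h exposure.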 Particulars: primary human coronary artery smooth muscle cells; actives raise or lower the signal.

Read-out in experiment [7]: Low-density lipoprotein receptor (LDLR), LDLR (gene 3949)
Nature of the experiment: BSK_CASM3C_LDLR: BioMAP Diversity Plus: CASM3C Assay for Low-density lipoprotein receptor (LDLR) Biomarker Activity (AID 2283045).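 Also: LDLR protein level on the cell surface quantified by ELISA.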 Particulars: primary human coronary artery smooth muscle cells; actives raise or lower the signal.

Read-out in experiment [8]: Monocyte Chemoattractant Protein-1 (MCP1), CCL2 (gene 6347)
Nature of the experiment: BSK_CASM3C_MCP1: BioMAP Diversity Plus: CASM3C Assay for Monocyte Chemoattractant Protein-1 (MCP1) Biomarker Activity (AID 2283046).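 Also: MCP-1 level quantified by ELISA 24 h after dosing.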 Particulars: primary human coronary artery smooth muscle cells; actives raise or lower the signal.

A short description of experiment [9]: BSK_CASM3C_Proliferation: Cell Proliferation Assessment in the BioMAP Diversity Plus: CASM3C Assay (AID 2283047).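 Also: sulforhodamine B total protein stain as relative cell number at 560 nm; sub-confluent cells exposed 48 h before staining; fitted both ways against DMSO so gain or loss of cell number.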 Particulars: primary human coronary artery smooth muscle cells.
Read-out in experiment [10]: Monokine induced gamma interferon (MIG), CXCL9 (gene 4283)
Nature of the experiment: BSK_CASM3C_MIG: BioMAP Diversity Plus: CASM3C Assay for Monokine induced gamma interferon (MIG) Biomarker Activity (AID 2283048).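 Also: MIG protein level measured by ELISA.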 The following applies: primary human coronary artery smooth muscle cells; actives raise or lower the signal.

The AC50 is the concentration giving half of the maximal activity seen. On to `O=C(c1ccccc1)C1CCCCC1`, for which the outcome in [1], in experiment [2], in experiment [4], in [5], in experiment [6] and in [7] was inactive. Besides, the result in experiment [8], in [9] and in experiment [10] was inactive. Also, the AC50 in experiment [3] was 33.3 µM (active).

Consider `CCCCOCCOCCOCc1cc2c(cc1CCC)OCO2`, for which the result in [1], in experiment [2], in [3], in experiment [4], in [5] and in experiment [6] was inactive. Further, the result in [7], in experiment [8], in experiment [9] and in [10] was inactive.

Turning to `C[C@]12C[C@H](O)[C@H]3[C@@H](CCC4=CC(=O)CC[C@@]43C)[C@@H]1CC[C@@H]2C(=O)CO`, the outcome in experiment [1], in experiment [3], in experiment [5] and in experiment [10] was inactive. The AC50 is 0.447 µM (active) in experiment [2]; 0.551 µM (active) in experiment [4]; 21.1 µM (active) in experiment [7]; 0.573 µM (active) in experiment [8]; 0.397 µM (active) in [9].

As for `CCC(O)=C1C(=O)CC(C(=O)O)CC1=O` (stereo not drawn), the outcome in [1], in experiment [2], in experiment [3], in experiment [4], in experiment [5] and in [6] was inactive. Moreover, the result in experiment [7], in [8], in experiment [9] and in experiment [10] was inactive.

In the case of `CC1(C)C(C=C(Cl)Cl)C1C(=O)OCc1cccc(Oc2ccccc2)c1` (stereo not drawn), the outcome in experiment [1], in [3], in experiment [4], in experiment [5], in experiment [6] and in experiment [7] was inactive. Besides, the outcome in experiment [8], in experiment [9] and in [10] was inactive. In addition, the AC50 in experiment [2] was 6.26 µM (active).

For `CCCCC(CC)CN1C(=O)C2C3C=CC(C3)C2C1=O` (stereo not drawn), the result in experiment [1], in experiment [2], in [3], in [4], in experiment [5] and in experiment [6] was inactive. Also, the outcome in experiment [7], in [8], in [9] and in [10] was inactive.

In the case of `CC(C)(C)[C@@H](O)[C@@H](Cc1ccc(Cl)cc1)n1cncn1`, the outcome in experiment [1], in [2], in experiment [3], in [4], in [5] and in experiment [6] was inactive. Also, the outcome in experiment [7], in experiment [8], in [9] and in experiment [10] was inactive.

On to `CCNc1nc(N)nc(Cl)n1`, for which the result in [1], in [2], in experiment [3], in experiment [4], in [5] and in [6] was inactive. In addition, the outcome in experiment [7], in experiment [8], in experiment [9] and in experiment [10] was inactive.

As to `C#CCOC(=O)[C@@H](C)Oc1ccc(Oc2ncc(Cl)cc2F)cc1`, the outcome in [1], in experiment [2], in [3], in experiment [4], in experiment [5] and in experiment [6] was inactive. The outcome in [7], in [8], in [9] and in experiment [10] was inactive.

As to `Oc1ccc(C(c2ccc(O)cc2)C(Cl)(Cl)Cl)cc1`, the AC50 in [1] is 31.1 µM (active); in [6] it was 9.36 µM (active); in [9] it was 20 µM (active). Moreover, the outcome in experiment [2], in experiment [3], in experiment [4], in experiment [5], in [7] and in experiment [8] was inactive. The outcome in experiment [10] was inactive.

With `CCN(CC)C(=O)c1cccc(C)c1`, the result in experiment [1], in experiment [2], in experiment [3], in [4], in experiment [5] and in experiment [6] was inactive. Besides, the outcome in [7], in [8], in experiment [9] and in [10] was inactive.

Turning to `CCCN(CCC)c1c([N+](=O)[O-])cc(C(F)(F)F)c(N)c1[N+](=O)[O-]`, the outcome in experiment [2], in [3], in experiment [4], in experiment [5], in experiment [6] and in experiment [7] was inactive. Moreover, the outcome in experiment [8] and in [10] was inactive. Moreover, in [9], the AC50 was 28.1 µM (active).

`COc1nc(C)nc(NC(=O)NS(=O)(=O)c2ccccc2OCCCl)n1`: the outcome in experiment [1], in experiment [2], in experiment [3], in [4], in experiment [5] and in [6] was inactive. The result in experiment [7], in [9] and in [10] was inactive. In [8], the AC50 was 0.441 µM (active).

Consider `CCN(Cc1c(F)cccc1Cl)c1c([N+](=O)[O-])cc(C(F)(F)F)cc1[N+](=O)[O-]`, for which the outcome in experiment [1], in experiment [2], in experiment [3], in experiment [4], in [5] and in [6] was inactive. The outcome in [8] and in [10] was inactive. The AC50 was 13.5 µM (active) in experiment [7] and 12.3 µM (active) in [9].

For the compound `CCOC(=O)C(C)Oc1ccc(Oc2cnc3cc(Cl)ccc3n2)cc1` (stereo not drawn), the outcome in [1], in experiment [2], in experiment [3], in experiment [4], in [5] and in experiment [6] was inactive. Further, the result in experiment [7], in experiment [8], in experiment [9] and in [10] was inactive.

Regarding `COCCO`, the outcome in [1], in experiment [2], in experiment [3], in [4], in [5] and in experiment [6] was inactive. Also, the outcome in [7], in [8], in [9] and in [10] was inactive.
